Screens: PubChem BioAssay, several laboratories
Shown are actives, neighbours in structure and some others; about 3.1% of the full set was active somewhere.
UHRF1 MBD2 ctr – UHRF1 methyl-DNA binding inhibition; AID 687016; UHRF1 binding to methylated oligo, TR-FRET; Q96T88; 370,000 compounds, 0.75% hits; inhibition, % at 4.4 µM; in the data active = inhibition above about 21%;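 note: UHRF1 SRA domain binding a hemimethylated CpG hairpin DNA probe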
Rin1 Abl inh – human Rin1-Abl interaction inhibition; P00519+Q13671; TR-FRET Rin1/Abl binding, biochemical; inhibition, % at 7.35 µM; 360,000 compounds, 0.4% hits; in the data active = inhibition above about 5%, passing the limit was not always enough
Neddylation inh – blocks human cullin neddylation; P61081+Q13564; TR-FRET cullin neddylation, biochemical; calls only at 25 µM; 360,000 compounds, 0.58% hits; AID 651699; in the data active = inhibition above about 36%
proKLK7 act – proKLK7 (human) activation, primary screen; P49862; purified proKLK7, EDANS-DABCYL substrate fluorescence; 100% is mature enzyme control, 0% vehicle; activation, % at 7 µM; 370,000 compounds, 0.9% hits;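 active = activation above the mean of all tested compounds plus 3 SD, computed per campaign excluding outliers beyond control limits, cut at about 13% in these data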
MBD2 DNA inh – MBD2-methylated oligo binding inhibition. TR-FRET, MBD2 binding to methylated oligonucleotide. inhibition, % at 4.4 µM. Q9UBB5. 370,000 compounds, 0.31% hits; in the data active = inhibition above about 13%
LEDGF integ inh – blocks HIV-1 LEDGF/p75-dependent DNA integration | inhibition, % at 3.7 µM | AID 743269 | 370,000 compounds, 0.64% hits | TR-FRET IN-LEDGF/p75 DNA integration, Eu/Cy5;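 active = inhibition above the screen-wide mean plus 3 SD, cut at about 13% in these data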;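 note: signal is the Cy5 over europium emission ratio at 671 and 618 nm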
Numbers stand for hits; i = inactive; nt = no result shown; + = active, no number.

SMILES | UHRF1 MBD2 ctr | Rin1 Abl inh | Neddylation inh | proKLK7 act | MBD2 DNA inh | LEDGF integ inh
CC(=O)Nc1ccc(S(=O)(=O)N2CCSC2c2ccco2)cc1 (stereo not drawn) | 27 | i | i | i | i | i
Cc1c(CC(=O)O)c(=O)oc2cc3oc4c(c3cc12)CCCC4 | 26 | i | i | i | i | i
CCc1cc(=O)oc2c3c(cc(OCC(=O)NCCCn4ccnc4)c12)OC(C)(C)CC3 | i | i | nt | i | i | i
CC1(C(=O)NS(=O)(=O)Cc2ccccc2)CCN1C(=O)CCc1ccccc1 (stereo not drawn) | i | i | i | i | i | i
CC1CCN(CCc2nc3cc(NC(=O)COc4ccccc4)ccc3n2C)CC1 | 26 | i | i | i | i | i
CCC1(C)SC(N)=NN1C(C)=O (stereo not drawn) | i | i | i | i | i | i
CCCCN(CC)c1nc(N)c2c(N)nc(OCC)cc2c1C#N | 38 | i | i | i | i | i
CCCCOc1[nH]c2nc(-c3ccco3)n(Cc3ccco3)c(=N)c2c1C#N | i | i | nt | i | i | 19
Cc1ccc(CN(Cc2cc3cc4c(cc3[nH]c2=O)OCCO4)Cc2nnnn2Cc2ccco2)cc1 | i | i | i | i | i | 17.2
CC(NS(=O)(=O)c1cn(C)c(=O)n(C)c1=O)c1ccccc1 (stereo not drawn) | 24.4 | i | i | i | i | i
CN(C)C(=O)C[C@H]1CC[C@H]2[C@H](COc3ccc(NC(=O)C4CC4)cc3C(=O)N2C)O1 | i | nt | nt | i | i | i
COc1ccccc1Nc1ccc2c(O)cc(S(=O)(=O)O)cc2c1 | 47 | i | + | i | 24 | 36
CCOc1ccc(NC(=O)CN(C)C(=O)c2ccc3c(c2)C(=O)N(CCC(C)C)C3=O)cc1OCC | i | i | i | i | i | i
Cc1cc(C)cc(OCC(=O)NC2CCCc3ccccc32)c1 (stereo not drawn) | 21 | i | i | i | i | i
O=C(O)C/C(=C\c1ccc2c(c1)OCO2)c1nc2ccccc2s1 | i | i | + | i | i | i
COC1C=CC(CNC(=O)c2cc3c(=O)n4cccc(C)c4nc3n2C)(OC)O1 (stereo not drawn) | 68.7 | i | nt | i | i | i
COc1cc2ccccc2cc1C(=O)Nc1sc2c(c1C(N)=O)CCN(C(C)C)C2 | i | i | + | i | i | i
COc1ccc(OCCNC(=O)c2ccc3nc(C)c(N(C)C(=O)CCc4ccccc4)n3c2)cc1 | i | i | i | i | i | i
O=C(CSc1nnc(-c2cccc(Cl)c2)n1Cc1ccco1)Nc1ccc2c(c1)OCO2 | i | nt | nt | i | i | i
Cc1cc(C)c(S(=O)(=O)/N=C2\C=C(Nc3ccc(C(=O)O)cc3)C(=O)c3ccccc32)c(C)c1 | i | i | i | i | i | 43
Cc1cccnc1NC(=O)/C=C/c1ccc2c(c1)OCO2 | 23 | i | i | i | i | i
CC(C)C[C@@H](CNCC(=O)[C@H](Cc1c[nH]c2ccccc12)NC(=O)c1[nH]cnc1C(=O)N[C@H](CN)CC(C)C)NC(=O)c1nc[nH]c1C(=O)N[C@@H](CC(=O)O)C(=O)O | 22 | i | i | i | i | i
CCCCNC(=O)C1(C)CCCCN1C(=O)c1ccc2c(c1)CCO2 (stereo not drawn) | i | i | i | i | i | i
Nc1ncnc2c1ncn2[C@@H]1O[C@H](COS(=O)(=O)O)[C@@H](O)[C@H]1O | i | i | + | i | i | i
CC(C)c1ccc(N2CC(C)(C)C2=O)cc1 | i | i | i | i | i | i
SMILES | UHRF1 MBD2 ctr | Rin1 Abl inh | Neddylation inh | proKLK7 act | MBD2 DNA inh | LEDGF integ inh
Clc1cccc(-c2nc3nc4ccccc4nc3n2Cc2ccccc2)c1 | 29 | i | i | i | i | i
Cn1nc(CC(=O)Nc2ncc(Br)s2)c2ccccc2c1=O | 22 | i | i | i | i | i
Cc1ccc(C(=O)N2CCC3(CC2)Oc2ccc(Cl)cc2C(=O)C32CC(c3cccnc3)=NO2)s1 (stereo not drawn) | i | i | i | i | i | i
Cc1ccc(OC2CCN(C(=O)[C@H]3O[C@@H](n4cnc5c(N)ncnc54)[C@H](O)[C@@H]3O)CC2)cc1 | i | i | i | i | i | i
COc1ccc(OC)c(C=NNC(=O)c2ccc(NS(=O)(=O)c3cccs3)cc2)c1 | i | i | + | i | i | i
COc1cc2c(C(F)(F)F)c(-c3ccc(C#N)cc3)oc(=O)c2cc1OC | i | i | i | i | i | i
Cc1c(C(=O)Nc2ccccn2)sc2nc3n(c(=O)c12)CCC3 | i | i | i | i | i | i
O=Cc1c(Sc2ccccc2)nc2ccccn2c1=O | i | i | i | i | i | i
O=C(Nc1ccccc1)c1ccccc1NC(=O)c1ccccc1C(=O)O | 28 | i | i | i | i | i
